# Laboratory results published in the antibiotic and cytotoxicity screens of Wong et al. (2023).
# Screen size: about 39,000 compounds; about 1,500 (3.8%) were called active. The sample holds actives, similar compounds and a random draw of the others, so the mix is not that of the screen.
# Test system: HSkMC (human skeletal muscle cells)
# Experiment: cytotoxicity call (relative viability < 0.9)
# Conditions: 10 µM
row,Compound,cytotoxicity call
1,COc1ccc(S(=O)(=O)Nc2ccc3c(c2)C(=O)N([C@@H](C)CO)C[C@H](C)[C@H](CN(C)Cc2ccc(-c4ccccc4)cc2)O3)cc1,inactive
2,O=C(C[C@H]1C[C@H]2c3cc(NC(=O)c4ccc5c(c4)OCO5)ccc3O[C@H]2[C@H](CO)O1)NCc1ccc(Oc2ccccc2)cc1,active
3,C[C@@H]1CN([C@@H](C)CO)C(=O)Cc2cc(NS(C)(=O)=O)ccc2O[C@@H]1CN(C)Cc1ccc(C(F)(F)F)cc1,inactive
4,NNCCc1ccccc1,inactive
5,C[C@@H]1CN([C@@H](C)CO)S(=O)(=O)c2ccc(-c3ccc(F)cc3)cc2O[C@@H]1CN(C)S(C)(=O)=O,inactive
6,C[C@@H]1CN([C@@H](C)CO)C(=O)c2cc(NS(=O)(=O)c3ccc(F)cc3)ccc2O[C@@H]1CN(C)Cc1ccc(Oc2ccccc2)cc1,active
7,COc1ccc(NC(=O)Nc2ccc3c(c2)CC(=O)N([C@@H](C)CO)C[C@@H](C)[C@@H](CN(C)Cc2ccc(Cl)c(Cl)c2)O3)cc1,inactive
8,COc1ccc2c3c([nH]c2c1)[C@H](CO)N(C[C@]13CN(C)C1)C(=O)CN1CCOCC1,inactive
9,COc1ccc(S(=O)(=O)Nc2ccc3c(c2)C(=O)N([C@@H](C)CO)C[C@H](C)[C@H](CN(C)Cc2ccc(C(F)(F)F)cc2)OCCCC[C@H](C)O3)cc1,active
10,C[C@@H]1CN([C@H](C)CO)C(=O)c2cc(NC(=O)Nc3ccc(C(F)(F)F)cc3)ccc2O[C@@H]1CN(C)Cc1ccc2c(c1)OCO2,inactive
11,C[C@@H]1CN([C@@H](C)CO)C(=O)c2cc(N(C)C)ccc2O[C@H]1CN(C)S(C)(=O)=O,inactive
12,Cc1c2oc3c(C)ccc(C(=O)N[C@@H]4C(=O)N[C@@H](C(C)C)C(=O)N5CCC[C@H]5C(=O)N(C)CC(=O)N(C)[C@@H](C(C)C)C(=O)O[C@@H]4C)c3nc-2c(C(=O)N[C@@H]2C(=O)N[C@@H](C(C)C)C(=O)N3CCC[C@H]3C(=O)N(C)CC(=O)N(C)[C@@H](C(C)C)C(=O)O[C@@H]2C)c(N)c1=O,inactive
13,Cc1noc(C)c1S(=O)(=O)Nc1ccc2c(c1)C(=O)N([C@@H](C)CO)C[C@@H](C)[C@@H](CN(C)CC1CCCCC1)OCCCC[C@H](C)O2,inactive
14,CC(C)NC(=O)N(C)C[C@H]1OCCCC[C@H](C)Oc2ccc(NC(=O)Nc3ccc(C(F)(F)F)cc3)cc2C(=O)N([C@H](C)CO)C[C@@H]1C,inactive
15,COc1ccccc1CN(C)C[C@H]1OCc2ccccc2-c2c(n(C)c3ccccc23)C(=O)N([C@@H](C)CO)C[C@@H]1C,inactive
16,COc1cc(C(=O)NCCCN2CCCN(CCCNC(=O)c3cc(OC)c(OC)c(OC)c3)CC2)cc(OC)c1OC,inactive
17,CC1C=CC=CC=CC=CC=CC=CC=CC(OC2OC(C)C(O)C(N)C2O)CC2OC(O)(CC(O)CC(O)C(O)CCC(O)CC(O)CC(=O)OC(C)C(C)C1O)CC(O)C2C(=O)O (stereo not given),inactive
18,Cc1ccc(S(=O)(=O)Nc2ccc3c(c2)C(=O)N([C@@H](C)CO)C[C@H](C)[C@H](CN(C)Cc2ccc(C(F)(F)F)cc2)OCCCC[C@@H](C)O3)cc1,inactive
19,COc1ccc(NC(=O)N(C)C[C@H]2OCCCC[C@@H](C)Oc3ccc(NS(=O)(=O)c4ccc(F)cc4)cc3C(=O)N([C@@H](C)CO)C[C@H]2C)cc1,inactive
20,C[C@@H]1CCCCO[C@@H](CN(C)S(=O)(=O)c2cccs2)[C@H](C)CN([C@@H](C)CO)C(=O)c2cc(NC(=O)Nc3cccc4ccccc34)ccc2O1,inactive
21,C[C@H](CO)N1C[C@H](C)[C@H](CN(C)C(=O)Nc2ccc(C(F)(F)F)cc2)Oc2c(NC(=O)Nc3ccc4c(c3)OCO4)cccc2C1=O,inactive
22,C[C@@H]1CN([C@H](C)CO)C(=O)c2cccc(NC(=O)Nc3cccc4ccccc34)c2O[C@@H]1CN(C)S(=O)(=O)c1ccc(Cl)cc1,active
23,Cc1noc(C)c1NC(=O)Nc1ccc2c(c1)CC(=O)N([C@H](C)CO)C[C@@H](C)[C@H](CN(C)S(=O)(=O)c1cccs1)O2,inactive
24,COc1ccc(NC(=O)Nc2ccc3c(c2)CC(=O)N([C@@H](C)CO)C[C@@H](C)[C@H](CN(C)Cc2ccc(C(F)(F)F)cc2)O3)cc1,inactive

row,Compound,cytotoxicity call
1,C=CC[C@H](CC(=O)N(CCO)Cc1ccccc1)C(=O)N[C@@H](COC(=O)[C@@H](CC=C)Cc1ccc(F)cc1)Cc1c[nH]c2ccccc12,active
2,Cc1noc(C)c1NC(=O)N(C)C[C@@H]1OCCCC[C@H](C)Oc2ccc(NC(=O)C3CCCCC3)cc2C(=O)N([C@@H](C)CO)C[C@@H]1C,inactive
3,COc1ccc(CN(CCN(C)C)c2ccccn2)cc1.O=C(O)C=CC(=O)O,inactive
4,CC(=O)N1C[C@@H](NC(=O)c2nccn2C)[C@@H]2OCCC[C@@H]21,inactive
5,C[C@@H]1CN([C@@H](C)CO)C(=O)c2cccc(NC(=O)c3nc4ccccc4s3)c2O[C@H]1CN(C)Cc1ccc(C(F)(F)F)cc1,inactive
6,CC(C)NC(=O)Nc1ccc2c(c1)C(=O)N([C@@H](C)CO)C[C@@H](C)[C@@H](CN(C)S(=O)(=O)c1cn(C)cn1)OCCCC[C@H](C)O2,inactive
7,Cc1noc(C)c1NC(=O)Nc1ccc2c(c1)CC(=O)N([C@@H](C)CO)C[C@H](C)[C@H](CN(C)C(=O)Nc1ccc(C(F)(F)F)cc1)O2,inactive
8,C[C@H](CO)N1C[C@H](C)[C@@H](CN(C)CC2CCCCC2)OCCCC[C@H](C)Oc2ccc(NC(=O)Nc3cccc4ccccc34)cc2C1=O,inactive
9,CC[C@H](C)n1ncn(-c2ccc(N3CCN(c4ccc(OC[C@H]5CO[C@](Cn6cncn6)(c6ccc(Cl)cc6Cl)O5)cc4)CC3)cc2)c1=O,active
10,C[C@@H]1CN([C@@H](C)CO)C(=O)c2cc(NS(=O)(=O)c3cccs3)ccc2O[C@@H](C)CCCCO[C@@H]1CN(C)Cc1ccccc1,inactive
11,O=C(O)CNC(=O)c1[nH]nc2ccccc12,inactive
12,C[C@@H]1CN([C@H](C)CO)C(=O)Cc2cc(NC(=O)Nc3ccc(C(F)(F)F)cc3)ccc2O[C@H]1CN(C)Cc1ccc(-c2ccccc2)cc1,active
13,COc1ccc(S(=O)(=O)Nc2ccc3c(c2)CC(=O)N([C@@H](C)CO)C[C@@H](C)[C@H](CN(C)Cc2ccc(Cl)c(Cl)c2)O3)cc1,inactive
14,C[C@@H]1CCCCO[C@@H](CN(C)CC2CC2)[C@H](C)CN([C@@H](C)CO)C(=O)c2cc(NC(=O)Nc3ccc(C(F)(F)F)cc3)ccc2O1,inactive
15,C[C@H](CO)N1C[C@H](C)[C@@H](CN(C)C(=O)CCCN(C)C)OCCCC[C@H](C)Oc2ccc(NS(=O)(=O)c3cn(C)cn3)cc2C1=O,inactive
16,CC=C(C)C(=O)O[C@H]1[C@H](OC(C)=O)[C@]2(CO)[C@H](O)C[C@]3(C)C(=CC[C@@H]4[C@@]5(C)CC[C@H](O[C@@H]6O[C@H](C(=O)O)[C@@H](O[C@@H]7O[C@H](CO)[C@@H](O)[C@H](O)[C@H]7O)[C@H](O)[C@H]6O[C@@H]6O[C@H](CO)[C@@H](O)[C@H](O)[C@H]6O)[C@](C)(CO)[C@@H]5CC[C@]43C)[C@@H]2CC1(C)C,active
17,CC12CCC3c4ccc(O)cc4CCC3C1CCC2OC(=O)CCC1CCCC1 (stereo not given),active
18,CC=Cc1ccc2n(c1=O)C[C@H]1[C@H](CO)[C@@H](C(=O)NCCc3cn(C)cn3)[C@@H]2N1C(=O)C1CC1,inactive
19,CCCCCCOC(=O)N=C(N)c1ccc(NCc2nc3cc(C(=O)N(CCC(=O)OCC)c4ccccn4)ccc3n2C)cc1.CS(=O)(=O)O,inactive
20,C[C@H](CO)N1C[C@H](C)[C@H](CN(C)C(=O)Cc2ccccn2)Oc2cc(-c3cccc(C(=O)N(C)C)c3)ccc2S1(=O)=O,inactive
21,C[C@H]1CN([C@@H](C)CO)C(=O)c2cc(NC(=O)Nc3ccc4c(c3)OCO4)ccc2O[C@@H]1CN(C)C(=O)Nc1ccc(C(F)(F)F)cc1,inactive
22,C=C[C@](C)(O)CC/C=C(\C)C(=O)O[C@@H]1[C@@H](O[C@@](C)(C=C)CC/C=C(\C)C(=O)O[C@H]2C[C@@]3(C(=O)O[C@H]4OC[C@@H](O[C@H]5O[C@@H](CO)[C@@H](O)[C@@H](O[C@H]6O[C@@H](CO)[C@@H](O[C@H]7O[C@@H](CO)[C@@H](O)[C@@H](O)[C@@H]7O)[C@@H](O)[C@@H]6O)[C@@H]5O)[C@@H](O)[C@@H]4O)[C@@H](O)C[C@@]4(C)C(=CC[C@H]5[C@@]6(C)CC[C@@H](O[C@H]7O[C@@H](CO)[C@@H](O[C@H]8O[C@@H](CO)[C@@H](O)[C@@H](O[C@H]9OC[C@@H](O)[C@@H](O)[C@@H]9O)[C@@H]8O)[C@@H](O)[C@@H]7O)C(C)(C)[C@@H]6CC[C@@]54C)[C@@H]3CC2(C)C)OC[C@@H](O)[C@H]1O,active
23,C[C@H]1CN([C@@H](C)CO)C(=O)c2cc(NC(=O)Nc3ccccc3)ccc2O[C@H]1CN(C)Cc1ccc(-c2ccccc2)cc1,inactive
24,CCc1nnc(SCC(=O)O)n1N,inactive

row,Compound,cytotoxicity call
1,CO[C@@H]1CN(C)C(=O)c2cc(NS(=O)(=O)c3cn(C)cn3)ccc2OC[C@@H](C)N(CCC(F)(F)F)C[C@H]1C,inactive
2,CC(C)(O)c1ccccc1CC[C@@H](SCC1(CC(=O)O)CC1)c1cccc(/C=C/c2ccc3ccc(Cl)cc3n2)c1,active
3,C[C@H](CO)N1C[C@H](C)[C@H](CN(C)Cc2ccc3c(c2)OCO3)Oc2ccc(NC(=O)Nc3ccc(C(F)(F)F)cc3)cc2CC1=O,inactive
4,C[C@@H]1CN([C@@H](C)CO)C(=O)c2cc(NC(=O)Nc3ccc(C(F)(F)F)cc3)ccc2O[C@@H]1CN(C)Cc1ccc2c(c1)OCO2,active
5,Cc1ccc(C(=O)Nc2ccc(S(=O)(=O)O)c3cc(S(=O)(=O)O)cc(S(=O)(=O)O)c23)cc1NC(=O)c1cccc(NC(=O)Nc2cccc(C(=O)Nc3cc(C(=O)Nc4ccc(S(=O)(=O)O)c5cc(S(=O)(=O)O)cc(S(=O)(=O)O)c45)ccc3C)c2)c1,inactive
6,C[C@H]1CN([C@@H](C)CO)C(=O)c2cc(NC(=O)Nc3cccc4ccccc34)ccc2O[C@H]1CN(C)Cc1ccc(C(F)(F)F)cc1,active
7,COc1ccccc1NC(=O)N(C)C[C@H]1OCc2ccccc2-c2c(n(C)c3ccccc23)C(=O)N([C@H](C)CO)C[C@H]1C,inactive
8,C[C@H]1CN([C@@H](C)CO)C(=O)c2ccccc2-c2ccccc2CO[C@H]1CN(C)Cc1ccccc1C(F)(F)F,inactive
9,C[C@@H]1CN([C@@H](C)CO)C(=O)c2cc(NS(=O)(=O)c3ccc(Cl)cc3)ccc2O[C@@H](C)CCCCO[C@H]1CN(C)CC1CCCCC1,inactive
10,COc1ccc(C[C@H]2c3cc(OC)c(OC)cc3CC[N@+]2(C)CCC(=O)OCCCCCOC(=O)CC[N@+]2(C)CCc3cc(OC)c(OC)cc3[C@@H]2Cc2ccc(OC)c(OC)c2)cc1OC,inactive
11,COc1cccc(S(=O)(=O)N2C[C@H](O)COC[C@H]3O[C@H](CC(=O)N4CCN(C)CC4)CC[C@@H]32)c1,inactive
12,Cn1cnc(-c2cc3nccc(Oc4ccc(NC(=S)NC(=O)Cc5ccccc5)cc4F)c3s2)c1,inactive
13,CC1(C)CC(=O)c2c(C(F)(F)F)nn(-c3ccc(C(N)=O)c(O[C@H]4CC[C@H](N)CC4)c3)c2C1,inactive
14,COc1ccc([Si](C)(C)[C@H]2[C@H](CC(=O)N(CCO)Cc3ccccc3)O[C@@]3(C(=O)N(C)c4c(Br)cc(C)cc43)[C@@H]2C)cc1,inactive
15,C[C@@H]1CN([C@@H](C)CO)C(=O)Cc2cc(NC(=O)C3CCCCC3)ccc2O[C@@H]1CN(C)Cc1ccc(Cl)c(Cl)c1,active
16,CC(C)=CCC1=C(O)C(=O)c2ccccc2C1=O,inactive
17,C[C@@H]1CN([C@H](C)CO)C(=O)CCCn2cc(nn2)CO[C@H]1CN(C)C(=O)Nc1ccnc(N2CCOCC2)c1,inactive
18,COC1CC(OC2C(C)OC(OC3C(C)=CCC4CC(CC5(C=CC(C)C(C6CCCCC6)O5)O4)OC(=O)C4C=C(C)C(O)C5OCC(=CC=CC3C)C45O)CC2OC)OC(C)C1O (stereo not given),inactive
19,C[C@H]1O[C@@H](O[C@H]2[C@@H](O)[C@@H](O)[C@@H](O[C@H]3CC[C@]4(C)[C@H]5CC=C6[C@H]7CC(C)(C)[C@H]8C[C@]7(C(=O)O8)[C@@H](O)C[C@]6(C)[C@@]5(C)CC[C@H]4C3(C)C)O[C@@H]2CO)[C@@H](O)[C@@H](O[C@H]2OC[C@@H](O)[C@@H](O)[C@@H]2O)[C@@H]1O,inactive
20,O=C(C[C@H]1C[C@H]2c3cc(NC(=O)c4ccc5c(c4)OCO5)ccc3O[C@H]2[C@@H](CO)O1)NCc1cccnc1,inactive
21,C[C@@H]1CCCCO[C@@H](CN(C)CC2CC2)[C@@H](C)CN([C@H](C)CO)C(=O)c2cc(NC(=O)Nc3ccc(C(F)(F)F)cc3)ccc2O1,inactive
22,CO[C@@H]1CN(C)C(=O)c2ccc(NS(=O)(=O)CC(F)(F)F)cc2OC[C@@H](C)N(Cc2nccs2)C[C@@H]1C,inactive
